HP1b chromo inh – HP1-beta chromodomain-methylated histone interaction inhibition; P83916; AlphaScreen HP1-beta / biotin-H3K9me3 peptide binding; AID 540317; 0.56% of 390,000 active; Potency, µM (titrated, usually from 114 µM), hits mostly inhibitors; also: nearly all actives have a fitted effect of over 70% in size
Target sequence (P83916 whole entry, looked up): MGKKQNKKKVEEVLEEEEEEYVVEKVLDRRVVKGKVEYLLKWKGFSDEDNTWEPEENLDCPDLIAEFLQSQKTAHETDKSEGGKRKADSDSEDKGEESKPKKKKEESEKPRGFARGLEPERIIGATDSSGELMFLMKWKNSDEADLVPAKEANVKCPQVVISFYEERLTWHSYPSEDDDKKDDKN
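AlphaScreen: HP1-beta (50 nM) preformed 30 min with biotin-H3(1-18)K9me3 peptide (50 nM) in PBS pH 7.4, 0.01% Tween-20. Compound added for 30 min at RT, then streptavidin donor/nickel chelate acceptor beads (10 ug/mL) for 30 min.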
JMJD2A Tudor – JMJD2A Tudor domain (human) inhibition; AlphaScreen JMJD2A-Tudor / H3K4me3 peptide binding; O75164; AID 504339; Potency, µM (titrated, usually from 114 µM), actives largely listed as inhibitors; 4.4% of 390,000 active; also: nearly all actives have a fitted effect of over 50% in size
L3MBTL1 block – L3MBTL1 (human) inhibition | Q9Y468 | AlphaScreen L3MBTL1–H3K9me1 peptide binding | Potency, µM (doses to about 57.1 µM), actives largely listed as inhibitors | 0.66% of 230,000 active; also: nearly all actives have a fitted effect of over 60% in size
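AlphaScreen assay: L3MBTL1 (50 nM final) was preincubated 30 min at room temperature with biotinylated H3(1-15)K9me1 peptide (75 nM final), then 30 min with library compounds; streptavidin donor and nickel chelate acceptor beads (10 ug/mL final) added, 30 min dark.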
Sfp inh – blocks B. subtilis Sfp PPTase activity. Q9F4F7. Potency, µM, actives largely listed as inhibitors. AID 1490. 3.5% of 310,000 active. Biochemical Sfp PPTase activity, qHTS;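 also: the enzyme is Sfp with the accession as filed and its product quenches rhodamine fluorescence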
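Compounds were incubated with enzyme (final 15 nM) for 15 min at room temperature before substrate addition started the reaction. Fluorescence at 525 nm excitation, 598 nm emission was recorded immediately and after 30 minutes.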
BAZ2B inh – inhibitors of human BAZ2B bromodomain; Q9UIF8; AlphaScreen BAZ2B-H3K14Ac peptide displacement; Potency, µM (titrated, usually from 114 µM), most hits filed as inhibitors; 4.4% of 360,000 active; AID 504333; also: nearly all actives have a fitted effect of over 60% in size
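Inhibition is scored as reduced AlphaScreen emission. The BAZ2B/b-H3(5-23)K14Ac complex (50 nM each) in PBS pH 7.4, 0.01% Tween-20 meets compound (up to 110 uM) for 30 min at RT before bead addition.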
G9a block – blocks human histone lysine methyltransferase G9a. Q96KQ7. G9a H3K9 monomethylation, AlphaScreen, 2 h. Potency, µM (doses to about 102 µM), usual class: inhibitors. 8.8% of 350,000 active. AID 504332; also: nearly all actives have a fitted effect of over 75% in size
Target sequence (Q96KQ7 913-1193 limits assumed): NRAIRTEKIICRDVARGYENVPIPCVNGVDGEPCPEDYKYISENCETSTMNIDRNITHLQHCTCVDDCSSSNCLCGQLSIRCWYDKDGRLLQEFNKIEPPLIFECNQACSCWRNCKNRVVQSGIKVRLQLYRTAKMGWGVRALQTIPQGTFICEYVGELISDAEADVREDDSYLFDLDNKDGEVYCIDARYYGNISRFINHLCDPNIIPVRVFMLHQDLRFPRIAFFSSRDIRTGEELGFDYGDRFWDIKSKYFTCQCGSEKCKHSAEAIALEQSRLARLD
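Enzyme 20 nM + cpd, 15 min RT; add b-H3K9 pep 500 nM / SAM 20 uM; 2 h RT; anti-H3K9me1 Ab 0.5 ug/mL + SA donor / anti-rabbit acceptor beads 20 ug/mL each, 10 min; AlphaScreen read.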
Hits are given with their value; 0 = inactive; ? = inconclusive; - = no result shown; [ ] = dose if it differs, or a comment. An excerpt weighted towards active compounds, which were near 12% of everything screened. Calls follow the shape of the dose curve; as a rule, active = well fitted curve in the direction sought with a large enough effect; inconclusive = small, poorly fitted or top-dose-only effect, or another doubt; inactive = no such curve, though single readings can be large; an effect the other way counts as inactive or inconclusive.

SMILES	HP1b chromo inh	JMJD2A Tudor	L3MBTL1 block	Sfp inh	BAZ2B inh	G9a block
O=C(c1ccc(-c2cccc(Cl)c2Cl)o1)N1CCOCC1	0	0	0	79µM	0	40µM
NC1=C(c2ccc(F)cc2)C(=O)CS1	0	0	0	79µM	?	0[0.501 µM]
COc1cccc(CN(C)C(=O)CNC(=O)c2cccs2)c1OC	0	0	0	-	0	0
Nn1cnnc1N/N=C\c1ccc(-c2ccccc2[N+](=O)[O-])o1	0	?	0	45µM	?	35µM
COc1ccc(Nc2nc3c(S(=O)(=O)c4ccc(Br)cc4)nnn3c3ccsc23)c(OC)c1	0	0	-	-	0	0
O=C(NCc1ccccc1Cl)C1CCN(c2cnccn2)CC1	0	0	0	0	0	0
CC(=O)OC1CCC2(C)C3=C(CCC2C1(C)C)[C@]1(C)CCC(C(C)CCC=C(C)C)[C@]1(C)CC3 (stereo partly drawn)	-	-	-	0	-	0[2.33 µM]
Cc1nn(-c2cc(N3CCCC3)ccc2[N+](=O)[O-])c(=O)c2ccccc12	0	0	-	0	0	0
Cc1ccc(S(=O)(=O)/N=C2\C=C(NS(=O)(=O)c3ccccc3)C(=O)c3ccccc32)cc1	?	31.6µM	-	-	-	-
Fc1ccccc1N1CCN(C2CCCN(Cc3ccccc3C(F)(F)F)C2)CC1 (stereo not drawn)	0	0	0	0	0	-
CCN(CC)C(=O)Cn1c(=O)cc(C)c2c(C)nn(-c3ccc(C)cc3)c21	?	0	-	-	0	0
COc1ccccc1N(O)C1CC(=O)N(c2ccc(Br)cc2)C1=O (stereo not drawn)	?	25.1µM	0	0	?	?
CCOC(=O)CON1C(=O)c2ccccc2C1=O	0	0	-	0	0	0
Cc1ccc(/C=N/NC(=O)c2nnn(-c3nonc3N)c2CSc2ccccc2)cc1	0	0	0	0	0	-
Cc1[nH]n(-c2ccc([N+](=O)[O-])cc2)c(=O)c1C=NCCc1c(C)[nH]c2ccccc12	0	0	0	79µM	0	0
Brc1ccc2ncnc(Nc3ccc(N4CCOCC4)cc3)c2c1	0	?	0	0	44.7µM	0[12.7 µM]
COc1cccc2c1Oc1ncccc1N(C(=O)Nc1cccc(Cl)c1)C2	0	0	-	-	0	0
Cc1cc(NC(=O)CCN2CCN(C)CC2)ccc1Br	0	89.1µM	0[2.29 µM]	0	0	0[0.501 µM]
COC(=O)c1ccc2c(=O)n(Cc3ccc(C(=O)NCCCN4CCC(C)CC4)cc3)c(=S)[nH]c2c1	0	0	?	0	0	35.5µM
Nc1nc(SCC(=O)Nc2ccc(Oc3ccccc3)cc2)n[nH]1	0	0	0	0	0	0
COC(=O)c1sccc1NC(=S)N1CCC(C(N)=O)CC1	0	0	-	79µM	-	0
Cc1cccc(-n2c(SCC(=O)N3CC(=O)Nc4ccccc43)nc3ccccc3c2=O)c1C	0	0	0	0	0	45µM
Cc1ccc(Cn2c(C)c(CNCc3ccccc3F)c(C(=O)O)c2C)cc1	0	0	-	-	0	0
CCC(=O)N1CCc2cc(S(=O)(=O)CCC(=O)N3CCN(c4cccc(C)c4)C(C)C3)ccc21 (stereo not drawn)	0	0	-	-	-	0
O=C(/C=C/c1ccc2ccccc2n1)c1cc(Br)ccc1O	0	?	?	?	56µM	10µM
SMILES	HP1b chromo inh	JMJD2A Tudor	L3MBTL1 block	Sfp inh	BAZ2B inh	G9a block
O=C(CCSc1ccccc1)Nc1ccc(S(=O)(=O)N2CCOCC2)cc1	0	0	-	0	56µM	0
CC(=O)Nc1ccc(/C=N/Nc2nc3ccccc3s2)cc1	0	0	0	0	0	0
CC(C)(C)C1CCC(=NNC(=S)Nc2cccnc2)CC1 (stereo not drawn)	0	?	0	?	?	10µM
COc1ccc(OCC(=O)Nc2ccc(S(=O)(=O)N3CCCCC3)cc2)cc1	0	0	-	0	0	0
COc1cc(C(=O)NC(=S)Nc2ccc([N+](=O)[O-])cc2)cc(OC)c1OC	0	?	0	45µM	0	?
Cc1nnc(C)n1/N=C/c1cccn1C	0	0[11.4 µM]	0[11.4 µM]	0	0	0
COc1cc(OC)c(C2CC(=O)N3CN(C)CSC3=C2C#N)cc1OC (stereo not drawn)	0	4µM	0	3.5µM	0	1.3µM
O=C(COC(=O)c1ccccn1)c1ccc(Br)cc1	0	28.2µM	?	0	25.1µM	50.1µM
